The list is not random: actives were taken first. Their share in the collection is about 4.8%.
D3 ag – agonists of human D3 dopamine receptor; hit rate 0.58% among 410,000; AID 652048; D3R DiscoveRx beta-arrestin cells, luminescence, 90 min; max activation, %; in the data active = max activation above about 30%; note: 0% is about no effect
Target sequence (P35462 whole entry, looked up): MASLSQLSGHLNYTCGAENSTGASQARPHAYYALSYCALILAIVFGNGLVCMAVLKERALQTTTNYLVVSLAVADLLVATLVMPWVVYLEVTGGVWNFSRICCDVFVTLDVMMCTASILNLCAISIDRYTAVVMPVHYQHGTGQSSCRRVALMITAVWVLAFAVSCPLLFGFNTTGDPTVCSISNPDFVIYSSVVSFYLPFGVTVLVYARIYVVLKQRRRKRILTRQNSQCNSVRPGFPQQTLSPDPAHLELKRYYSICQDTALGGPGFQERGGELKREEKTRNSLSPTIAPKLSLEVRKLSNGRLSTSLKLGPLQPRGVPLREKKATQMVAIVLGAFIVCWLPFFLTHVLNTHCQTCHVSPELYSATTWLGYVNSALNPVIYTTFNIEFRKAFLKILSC
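Agonist mode: compounds and dopamine controls were applied to plated cells for 90 min at 37 degrees C after an overnight attachment at 1500 cells/well. Luminescent read-out followed 30 - 60 minutes at room temperature with DiscoveRx detection reagent.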
TGFb SMAD3 inh – inhibitors of TGF-b signaling; HepG2 CAGA-GFP TGF-b/SMAD3 reporter, GFP fluorescence, 18 h; TGF-beta stimulated, 500 pg/mL final; Potency, µM (top dose mostly 46.1 µM), inactives show at the top dose activity, negative = inhibition, hits mostly inhibitors; hit rate 1.2% among 410,000; AID 588855; note: potency is the fitted concentration of half-maximal effect; % is set by controls: 0 for no effect and ±100 for the full control effect; nearly all actives have a fitted effect of over 65% in size
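Per well, imaged GFP fluorescence of HEPG2 CAGA-GFP cells gives the signal; cells get compound, then TGF-beta (500 pg/mL final), 18 h at 37 degrees C; %Activity versus -TGF-beta and +DMSO controls.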
D3 antag – blocks the human D3 dopamine receptor; AID 652054; hit rate 2.5% among 360,000; D3R cells, DiscoveRx beta-arrestin luminescence, antagonist mode; hits give low values; max response, negative = inhibition, %; in the data active = max response below about -50%; inconclusive = no clear call, values can overlap the other calls; note: % is set by controls: 0 for no effect and ±100 for the full control effect
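Cells expressing the human receptor were seeded at 1500 cells/well, incubated overnight at 37 degrees C in 5% CO2, then exposed to library compounds with dopamine controls for 90 minutes at 37 degrees C before luminescent detection.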
HepG2 tox – counter-screen for TGF-b inhibitors: cytotoxicity in HepG2 cells. HepG2 CAGA-GFP viability, ATP luminescence, 18 h. Potency, µM (top dose mostly 46.1 µM), without a hit: top-dose activity change, negative = cytotoxicity, usual class: cytotoxic. hit rate 0.76% among 410,000. AID 588856; note: potency is the fitted concentration of half-maximal effect
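CellTiter-Glo luminescence gave cytotoxicity after 18 hours at 37 degrees C. The cells were HepG2 CAGA-GFP in 1% FBS DMEM, stimulated with 500 pg/mL TGF-beta after compound addition. %Activity was normalised to no-cell wells (complete cell-killing) and DMSO (no toxicity), and curves were fitted and classified.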
S2 tox – reduces viability in counter-screen for ATXN expression inhibitors. S2 cells (HEK-293 line with an ATXN2-luciferase reporter) viability, CellTiter-Fluor protease fluorescence, 24 h. Potency, µM (top dose mostly 56.7 µM), hits mostly cytotoxic. hit rate 0.49% among 400,000. AID 651635; note: potency is the fitted concentration of half-maximal effect; nearly all actives have a fitted effect of over 40% in size
ATXN2 expr inh – inhibitors of ATXN2 expression; HEK-293 ATXN2-luciferase reporter, luminescence, 24 h; Potency, µM (series often up to 57 µM), inactives show at the highest dose activity change, negative = inhibition, actives largely listed as inhibitors; hit rate 0.72% among 360,000; AID 1745845; note: potency is the fitted concentration of half-maximal effect; % is set by controls: 0 for no effect and ±100 for the full control effect; nearly all actives have a fitted effect of over 55% in size
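qHTS (up to 57 uM final) was run with 24 h compound exposure of reporter cells at 37 °C. Each well was multiplexed: SteadyGlo luminescence measured ATXN2-luciferase expression after a fluorogenic Gly-Phe-AFC viability readout (25 uM final).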
The depositor's hits bear a star; i = inactive; ? = inconclusive; / = not tested or not shown. Unless noted, calls come from the whole dose curve; as a rule, active = well fitted curve in the direction sought with a large enough effect; inconclusive = small, poorly fitted or top-dose-only effect, or another doubt; inactive = no such curve, though single readings can be large; an effect the other way counts as inactive or inconclusive.

SMILES	D3 ag	TGFb SMAD3 inh	D3 antag	HepG2 tox	S2 tox	ATXN2 expr inh
CC(=O)c1ccc(NC(=O)c2c3c(nc4ccccc24)C(=O)N(C2CCCCC2)C3)cc1	-12.5	15.1%	/	-0.9%	/	/
Cc1ccc(Nc2c(-c3ccccn3)nc3cccc(C)n23)cc1	-27.2	?	-81.8*	-36.2%	?	6.31µM*
CN(C)CCNC(=O)c1ccc2c(=O)n(Cc3ccc(Cl)cc3)c(=S)[nH]c2c1	1.0	?	-57.7*	-77.3%	i	-21.8%
CCc1cc2cccc(C)c2nc1SCC(=O)N1CCN(C(=O)c2ccco2)CC1	40.6*	11.2%	70.3	2.7%	?	?
COc1cc(C2CC(c3cccs3)=NN2C(=O)CCl)ccc1OC(F)F (stereo unspecified)	-11.7	6.31µM*	-18.0	6.31µM*	/	?
CCOC(=O)N1CCN(C2CC(=O)N(c3ccc(C)cc3)C2=O)CC1 (stereo unspecified)	-10.6	2.2%	-62.5*	6.9%	i	-5.3%
Nc1nonc1-c1noc(-c2ccccc2)n1	-3.8	0.2%	-63.3*	-3.2%	i	67.2%
C[C@H](NC(=O)OC(C)(C)C)C(=O)c1ccco1	/	6.7%	/	13.0%	/	/
O=C(NC1CCCCC1)c1n[nH]c2c1CCCCC2	-13.4	16.0%	4.4	-48.6%	i	10µM*
COc1cccc(CNC(=O)CSC2=Nc3ccccc3N=C(c3ccc(F)cc3)C2)c1	-8.7	0.0%	/	-23.9%	?	-23.3%
O=[N+]([O-])c1ccc(Cl)c(S(=O)(=O)/N=C(/Sc2ccc(Br)cc2)c2ccccc2)c1	/	9.7%	/	7.9%	/	/
CCN(CCCNC(=O)c1nn(C)c2c1CS(=O)(=O)c1ccccc1-2)Cc1ccccc1	-21.9	5.5%	-55.9*	-30.1%	i	-10.7%
Cc1nc(N2CCN(c3ccccc3O)CC2)c2c(-c3ccccc3)csc2n1	32.2*	-4.2%	115.0	-0.9%	?	?
COc1ccccc1CNc1nc(NCc2ccccc2OC)c2sccc2n1	-3.6	?	5.3	-52.0%	?	?
COc1ccc(C(CNC(=O)C(C)Oc2ccc(Br)cc2)N2CCCC2)cc1 (stereo unspecified)	-23.3	-1.1%	-81.2*	-19.0%	i	-3.9%
COc1ccc2c(c1OC)CN1CCc3cc4c(cc3[C@@H]1[C@@H]2O)OCO4	-98.9	19.6%	-117.3*	-19.8%	i	2.2%
COc1ccc(Nc2oc(COc3ccccc3F)nc2C#N)cc1	2.1	-2.3%	-4.0	-26.9%	35.5µM*	?
CCOC(=O)C1(C)/C(=N/Nc2cccc(Cl)c2)C(=O)C(=O)N1c1ccccc1 (stereo unspecified)	-7.2	?	-75.0*	-24.2%	i	-4.2%
COc1ccc(-c2[nH]ncc2CN2CCC(C(=O)c3ccc(F)cc3)CC2)cc1	-16.3	?	-90.2*	-45.8%	i	-37.8%
COc1ccc(C(CNC(=O)c2ccccc2C)N2CCCC2)cc1 (stereo unspecified)	-34.1	-4.5%	-85.3*	-8.8%	i	3.3%
COc1ccccc1CNCC(O)Cn1c2ccccc2c2ccccc21 (stereo unspecified)	1.1	?	16.5	11.2µM*	/	?
CCCNC[C@H](O)COc1ccccc1C(=O)CCc1ccccc1	/	/	/	/	i	/
CCOc1cc(C2Sc3ccccc3NC3=C2C(=O)c2ccccc23)ccc1O (stereo unspecified)	-11.1	-32.9%	/	-34.8%	31.6µM*	?
O=C(O)CCSc1nc2ccccc2s1	4.3	10.0%	-71.9*	9.6%	i	10µM*
Nc1ccc(C23CC4CC(CC(O)(C4)C2)C3)cc1	-0.2	33.4%	-50.3*	-14.8%	i	-7.6%
SMILES	D3 ag	TGFb SMAD3 inh	D3 antag	HepG2 tox	S2 tox	ATXN2 expr inh
CCOC(=O)C(=Cc1ccc(Br)cc1)C(=O)OCC	-17.3	17.8µM*	-107.9*	14.1µM*	8.91µM*	?
CCCCC(=O)N(C)c1c(CC)nc2c(OCCC3CCCCC3)cccn12	-28.1	?	-71.1*	-92.3%	?	?
CCCCN(C)CCC(=O)Nc1ccc2c(c1)CCC2	-15.0	7.9%	-57.3*	-17.0%	i	-20.0%
CC(CNC(=O)C1CCN(Cc2cc3ccccc3n2Cc2ccccc2)CC1)c1ccccc1 (stereo unspecified)	-13.8	-1.2%	/	-26.4%	?	-18.8%
CCc1nn(CC(=O)NCc2cccc(OC)c2OC)c(=O)c2cc3occc3n12	-11.5	/	/	2.0%	/	/
COc1cc(NC(=O)C2CCN(S(=O)(=O)c3ccc4c(c3)oc(=O)n4C)CC2)cc(OC)c1	-9.1	-10.2%	/	3.7%	i	14.5%
CCOc1ccc(NC(=O)c2cnc3sc(N4CCOCC4)nn3c2=O)cc1	-13.7	-32.7%	/	-17.0%	/	/
O=C(Cc1ccc([N+](=O)[O-])cc1)NCC1CCCO1 (stereo unspecified)	-3.3	9.2%	8.7	3.8%	i	-13.4%
NCCCCCc1nnc(SCc2ccc(F)cc2)o1	-0.6	9.1%	/	-4.9%	i	-6.3%
CC1Nc2ncnc(N3CCOCC3)c2N(Cc2ccccc2)C1=O (stereo unspecified)	8.1	-3.2%	2.1	7.2%	i	2.3%
Cc1cc(-c2ccc(C)c(S(=O)(=O)NCCCN3CCN(c4ccccc4)CC3)c2)on1	-0.4	?	?	-33.0%	?	/
O=S(=O)(O)c1cccc2c(N=Nc3ccc(O)c4ncccc34)cccc12	0.4	2.6%	?	1.1%	?	-7.0%
CN1CCN(C2=C(Cl)C(=O)N(Cc3ccccc3)C2=O)CC1	-10.8	12.7%	-12.9	-28.8%	i	3.8%
CCOc1cc2c(cc1OCC)C(c1c(F)cccc1Cl)CC(=O)N2 (stereo unspecified)	0.5	?	/	-35.6%	i	8.5%
Cc1ccc(S(=O)(=O)c2ncccc2N)cc1	0.4	11.8%	0.1	2.5%	i	/
CS(=O)(=O)c1ccc2nc(NC(=O)Nc3ccc(Cl)c(Cl)c3)sc2c1	55.4*	-8.2%	23.5	-5.4%	?	-19.0%
Cc1cc2nc(-c3ccc[nH]c3=O)[nH]c2cc1C	-1.5	?	-16.7	0.891µM*	/	/
Cc1cccc(C)c1Nc1c(-c2ccsc2)nc2ccccn12	6.9	?	/	-30.3%	?	0.0%
N#CN=c1snc(-c2ccccc2Cl)n1-c1ccc(F)cc1	/	4.7%	/	-0.8%	/	/
COC(=O)c1ccc(NC(C)=O)cc1OC	/	/	/	/	i	2.0%
